# High-throughput results (PubChem)
# This is one part of a sample in which hits are shown more often than they occur.
# Integrin act MD: integrin-mediated muscular dystrophy alleviation activation. AID 624291. Potency, µM (doses to about 38.3 µM), for the others: at the top dose activation, most hits filed as activators. 350,000 tested, 0.064% active. alpha7betagal myoblasts, beta-gal FDG fluorescence, 48 h;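 further: 100% = response of the positive control SU9516; nearly all actives have a fitted effect of over 60% in size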
#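 Alpha7betagal+/- myoblasts (passage 13) were plated 16-24 hr, then exposed to compounds (1:260 dilution of DMSO stock) for 48 hours at 37C. After MPER lysis, β-galactosidase reporter activity was read as FDG fluorescence (ex 480/em 540) after 30 minutes.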
# USP2a block: blocks human ubiquitin-specific protease USP2a. 330,000 tested, 0.01% active. USP2 core, Ub-CHOP2 coupled fluorogenic reporter, 485/531. Potency, µM (series often up to 38.3 µM), without a hit: at the top dose activity change, negative = inhibition, hits mostly inhibitors. O75604;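 further: plate controls were DMSO wells for no effect and full inhibition by NEM control for full effect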
#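 USP2 core (10nM final) preincubated 30min RT with compound in 20mM Tris-HCl pH 8.0, 2mM CaCl2, 2mM beta-mercaptoethanol, 0.05% CHAPS; 25nM Ub-CHOP2 plus 25nM reporter substrate added, fluorescence (Ex485/Em531) read after 60min.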
# p53 reactivator: mutant p53 re-activation in reporter cells | AID 504706 | H1299 p53-A138V BP100-luciferase reporter, luminescence, 24 h | Potency, µM (titrated, usually from 92.2 µM), for the others: at the top dose activity change, positive = activation, hits mostly activators | 320,000 tested, 0.063% active; further: % of control where 0% means no effect; nearly all actives have a fitted effect of over 45% in size
#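 p53-null H1299 cells stably carrying temperature-sensitive p53-A138V and a BP100-luciferase reporter were pinned with compounds (4-point, 1:5 series) and held 24 hrs at 37 deg C. Luminescence was read 10 min after detection reagent.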
# Mm-Cpn inhibitor: blocks the Methanococcus maripaludis chaperonin Mm-Cpn; 330,000 tested, 0.031% active; purified Mm-Cpn ATPase, ADP Transcreener TR-FRET; Potency, µM (titrated, usually from 76.9 µM), without a hit: at the highest dose activity, negative = inhibition, hits mostly inhibitors; further: on the % scale 0 is the no-effect control and ±100 the full control effect; nearly all actives have a fitted effect of over 80% in size
#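 Purified archaeal chaperonin (25 nM final) was preincubated with compound for 10 min at 37°C, then ATP (10 uM final) was added for 30 min at 37°C in Tris pH 7.4/KCl/MgCl2/DTT buffer. ADP was quantified by HTRF Transcreener TR-FRET.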
# Eya2 phos inh: blocks the phosphatase activity of human Eya2. O00167. recombinant Eya2, OMFP fluorescence dephosphorylation (OMFP is methylfluorescein phosphate). Potency, µM (titrated, usually from 76.9 µM), for inactives: at the top dose activity, negative = inhibition, most hits filed as inhibitors. 330,000 tested, 0.006% active. AID 488837; further: on the % scale 0 is the no-effect control and ±100 the full control effect
#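 Eya2 (0.2 uM) preincubated 10 min at ambient with compound, then OMFP substrate added at 50 uM; 10 min reaction in 50 mM HEPES pH 7.5, 50 mM NaCl, 5 uM MgCl2, 0.05% BSA, 1 mM DTT. Fluorescence read at Ex 485/Em 525 nm.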
# ClpP mod: qHTS Assay for Activators of ClpP; Potency, µM (series often up to 57.5 µM), without a hit: top-dose activity change, negative = active; 340,000 tested, 1.9% active; AID 651965, 2013; purified B. subtilis ClpP, FRET peptide cleavage, 20 min; ATP-dependent Clp protease proteolytic subunit (Bacillus subtilis (strain 168)), P80244; active means well fitted falling curve with a large enough effect; inconclusive means small, poorly fitted or top-dose-only effect; inactive means no such curve, though single readings can be large or run the other way; further: the source files actives as falling curves though it sought activators and does not explain the sign; nearly all actives have a fitted effect of over 65% in size
# Target sequence (P80244 whole entry, looked up): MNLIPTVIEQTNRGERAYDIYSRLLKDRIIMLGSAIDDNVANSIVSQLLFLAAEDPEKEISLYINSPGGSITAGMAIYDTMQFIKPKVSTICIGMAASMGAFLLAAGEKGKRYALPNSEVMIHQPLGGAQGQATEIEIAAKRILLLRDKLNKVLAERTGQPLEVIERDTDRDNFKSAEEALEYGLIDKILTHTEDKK
#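 FRET quenching reversal measured ClpP activation: 10 microg/mL B. subtilis ClpP at pH 8 with the FRET-FV decapeptide, read at 430 nm after 320 nm excitation. The 20-min minus 0-min signal was scaled between DMSO/no-enzyme wells and ADEP (5.8 microM final).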
# An asterisk follows results filed as active; ? = inconclusive; . = no result given; [ ] = dose if it differs, or a comment. Unless noted, the call rests on the fitted dose curve; in most records, active means well fitted curve in the direction sought with a large enough effect; inconclusive means small, poorly fitted or top-dose-only effect, or another doubt; inactive means no such curve, though single readings can be large; an effect the other way counts as inactive or inconclusive. Potency means the concentration at half of the fitted maximal effect.
SMILES,Integrin act MD,USP2a block,p53 reactivator,Mm-Cpn inhibitor,Eya2 phos inh,ClpP mod
COc1ccc(S(=O)(=O)N2CCN(c3nc(-c4cccs4)nc4ccccc34)CC2)cc1OC,.,.,.,.,.,-3%
O=C(NCCCN1CCCC1=O)c1cccc(NS(=O)(=O)c2ccc(Br)cc2)c1,7%,-1%,4%,1%,-3%,-2%
N#CC1=C(N)N2C(=C(C#N)C13CCN(Cc1ccccc1)CC3)Nc1ccccc12,-17%[7.66 µM],3%,-6%,2%,19%,32µM*
Cc1nc(NC(=O)c2ccc(Cl)cc2)nc2cc3c(cc12)OCO3,24%,3%,-1%,-24%,-9%,?
CCc1ccccc1NC(=O)Cn1c2ncccc2c(=O)n1-c1ccccc1,.,.,.,.,.,4%
CCCC(=O)Nc1ccccc1OCc1cc(=O)n2cc(C)ccc2n1,.,.,.,.,.,28µM*
CCOc1ccccc1Oc1coc2cc(O)ccc2c1=O,-7%,-1%,?,-5%,12%,32µM*
O=C(OCC(=O)N(Cc1ccccc1)Cc1ccccc1)c1ccccc1NCCO,25%,0%,-1%,-4%,-15%,.
COc1ccccc1C(=O)Nc1ccc2oc(-c3ccc(F)cc3)nc2c1,32%[7.66 µM],-2%,16%,0%,-30%,20µM*
Cc1ccc(CSc2nc3c(c(=O)[nH]2)C(c2ccncc2)C2=C(CCCC2=O)N3)cc1 (centres undefined),10%,-1%,-9%,1%,4%,14µM*
CCc1c(C)c2ccccc2[nH]c1=O,.,.,.,.,.,-25%
COC(=O)C1=CN(C(C)C)C=C(C(=O)OC)C1c1cc(Br)c(OC)c(OC)c1,-16%,-12%,-6%,-8%,-4%,6.3µM*
COC(=O)c1sc2nc[nH]c(=O)c2c1C,-30%,3%,-12%,0%,2%,16µM*
Cc1cccn2c(=O)c(/C=C(\C#N)C(=O)NCc3ccco3)c(N3CCOCC3)nc12,-6%,0%,-3%,-1%,-8%,.
COCCn1c(=N)c(C(=O)NCCc2ccccc2)cc2c(=O)n3cccc(C)c3nc21,9%,.,.,.,.,1.4µM*
COc1ccccc1CNC(=O)c1ccc(N2CCCC2)c(NC(=O)NCc2ccc(F)cc2)c1,.,.,.,.,.,-7%
O=C(CCCn1c(=O)c2cccn2c2ccccc21)Nc1cccc(Cl)c1,.,.,.,.,.,-1%
COc1ccc(C2Nc3ccccc3C(=O)N2Cc2ccccc2)cc1COc1ccc([N+](=O)[O-])c(C)c1 (centres undefined),.,.,.,.,.,-6%
Cn1cc([N+](=O)[O-])c(C(=O)Nc2ccc3nc(-c4ccccc4)[nH]c3c2)n1,-29%,0%,22µM*,1%,-1%,?
Cc1csc(NC(=O)Nc2cccc(Cl)c2)n1,-24%,2%,28µM*,1%,-1%,0%
O=C(CNC(=O)c1ccccc1)OCC(=O)c1cccc2ccccc12,.,.,.,.,.,-1%
CN(CC(=O)Nc1cccc(F)c1)C(=O)c1ccc(-c2ccc(Cl)cc2)o1,11µM*,0%,3%,-3%,1%,?
CC1CCCN(c2nc(-c3cccnc3)nc3scc(-c4ccccc4)c23)C1 (centres undefined),?,5%,5%,-2%,-4%,14µM*
CC(OC(=O)CCCN=C1NS(=O)(=O)c2ccccc21)C(=O)Nc1ccc(F)c(F)c1F (centres undefined),-4%,2%,-7%,0%,11%,2%
CCCCNc1nc2c(-c3cccc(Br)c3)nnn2c2ccccc12,.,.,.,.,.,-8%
SMILES,Integrin act MD,USP2a block,p53 reactivator,Mm-Cpn inhibitor,Eya2 phos inh,ClpP mod
O=S(=O)(c1ccc(Br)cc1)c1nnn2c1nc(NCc1cccs1)c1sccc12,.,.,.,.,.,28µM*
CCCCn1c(N)c(N(CC(C)C)C(=O)CCCc2nc3ccccc3s2)c(=O)[nH]c1=O,-5%,-1%,0%,2%,1%,7.1µM*
CCCCCCCCCCCCCCCC[n+]1ccc(CC(O)c2c(C)[nH]c3ccccc23)c2ccccc21 (centres undefined),.,.,.,.,.,-1%
O=C(NNc1ccccc1)c1sc2ccccc2c1Cl,.,.,.,.,.,-2%
NC(=O)C1CCN(c2nc(-c3ccccc3Cl)cs2)CC1,.,.,.,2%,.,.
O=C(NC1CCCC1)c1cnn2c1NC(=C1CC1)C=C2C(F)F,.,.,.,.,.,-4%
COCCN(CCOC)C(=O)c1c[nH]c2ccc(S(=O)(=O)N(C)c3ccc(F)cc3)cc2c1=O,-12%,0%,-4%,2%,-26%,32µM*
[O-][N+](=NC1C=Cc2ccccc21)C1C=Cc2ccccc21 (centres undefined),.,.,.,.,.,-1%
CCc1ccc2[nH]c(=O)c(CN(Cc3ccccc3)Cc3nnnn3Cc3ccco3)cc2c1,-14%,-11%,-4%,-21%,5%,-10%
Cc1ccc(NC(=O)CN2C(=O)c3ccccc3C2=O)cc1,1%,-1%,11%,1%,-12%,28µM*
Cc1ccc(S(=O)(=O)Oc2ccc(C3C4=C(CCCC4=O)N(CCC(=O)O)C4=C3C(=O)CCC4)cc2Cl)cc1,14%,0%,3%,0%,0%,25µM*
CC(=O)Nc1ccc(C2Nc3c(C)cc(C)cc3-c3cc(C)nn32)cc1 (centres undefined),.,.,.,.,.,-5%
CC1CC(C)CN(c2oc(-c3ccc(OCc4ccccc4Cl)cc3)nc2C#N)C1 (centres undefined),.,.,.,.,.,4%
CCOC(=O)COc1ccc2c(c1)C(=O)CC1(CCN(C(C)=O)CC1)O2,4%[7.66 µM],2%,3%,-5%,7%,28µM*
